From PubChem BioAssay
Activity calls are given as the source filed them.

assay: JC-1 mitochondrial signal, unstimulated MM1S myeloma – cell-based, JC-1 fluorescence, 24 h, 100 nL compound, profiling panel (AID 1170); details: MM1S mitochondrial potential, higher = more signal
Note: test concentration not given here.

Compound | z-score
CO[C@H]1COC(=O)CC=C[C@H](C)[C@@H](OC)COC(=O)[C@@H](C)NC(=O)CC=C[C@@H]1C | -0.582
CO[C@@H]1COC(=O)CC=C[C@@H](C)[C@@H]2C=C[C@H](O)[C@@H](COC(=O)CC=C[C@H]1C)O2 | 0.658
CCOC(=O)[C@H](CC(C)C)NC(=O)CCC1CC(OC(=O)NCCc2ccc(F)cc2)CC2(CCCC(COC(=O)NCCc3ccccc3OC)O2)O1 (stereo not given in full) | -0.878
CCCNC(=O)OC[C@H]1O[C@H](CCON=C(C)CCN2CCCc3nc(C)c(C)cc32)C=C[C@@H]1Oc1ccc(OC)cc1 | 0.023
CCC(=O)[C@@]1(O)C(=O)N2C(=C3C(=O)OCC[C@@H]31)N(Cc1ccccc1)C(C)=C(C(=O)OC)[C@H]2c1ccccc1 | 0.676
CC(C)(C)N1C(=O)[C@H]2[C@H]3[C@H](O)C=CC(=O)[C@@H]3CC[C@H]2C1=O | 1.19
CC(CCN1CCCc2nc(C)c(C)cc21)=NO[C@@H](C)c1cc(-c2c(C)cc(C)cc2C)no1 | -1.08
C[C@H](ON=C1[C@H]2CCn3c(=O)n(-c4ccccc4)c(=O)n3[C@H]2[C@H](O)[C@@H]2O[C@H]12)c1cn([C@H](CO)Cc2ccccc2)nn1 | 0.155
CCN1C(=O)[C@H]2[C@H]3[C@H](O)[C@H](O)CC(=O)[C@H]3CC[C@H]2C1=O | 0.816
C#CCCCON=C1C[C@@H](O)[C@@H](O)[C@@H]2[C@@H]3C(=O)N(c4ccc(F)cc4F)C(=O)[C@@H]3CC[C@H]12 | -1.25
O=C(NN=C1C[C@@H](O)[C@@H](O)[C@@H]2[C@@H]3C(=O)N(C4CCCCC4)C(=O)[C@@H]3CC[C@@H]12)OCc1ccccc1 | -0.309
CC(CCN1CCCCc2nc(C)c(C)cc21)=NOC[C@@H](O)COCc1ccco1 | -0.797
C=CC1=C[C@H](O)[C@@H]2O[C@@H]2C12OCCCO2 | -0.361
CON=C1[C@H]2CCn3c(=O)n(-c4ccccc4)c(=O)n3[C@H]2[C@H](O)[C@@H]2O[C@H]12 | 0.68

assay: resazurin metabolic signal in A549 cells – cell-based, resazurin fluorescence, 24 h, PK04 Diversity Set, profiling panel (AID 1171); details: A549 viability, higher = more signal, called active from +8 up or from −8 down

Compound | z-score
CC(CCN1CCCCc2nc(C)c(C)cc21)=NOC[C@@H](C)[C@H](OCc1ccccc1)C(C)C | -0.472 (inactive)
COC(=O)CC=C[C@@H](C)[C@@H](C=NO[C@@H]1O[C@H](COC(C)=O)[C@@H](OC(C)=O)[C@H](OC(C)=O)[C@H]1OC(C)=O)OC | 1 (inactive)
CO[C@@H]1COC(=O)[C@H](CCSC)NC(=O)CC=C[C@@H](C)COC(=O)CCC[C@H]1C | 0.977 (inactive)
CCCNC(=O)OC[C@H]1O[C@H](CCON=C(C)CCC(=O)OC[C@H]2O[C@H](c3ccccc3)C=C[C@@H]2Oc2ccc(OC)cc2)C=C[C@@H]1Oc1ccc(OC)cc1 | 0.748 (inactive)
CCN1C(=O)[C@@H]2[C@H]3C(=CC[C@@H]2C1=O)C1(OCCCO1)[C@H]1O[C@H]1[C@H]3O | -3.14 (inactive)
O=C1[C@H]2[C@H]3[C@H](O)[C@H](O)CC(=NOC[C@@H](O)COCc4ccco4)[C@H]3CC[C@H]2C(=O)N1Cc1ccccc1 | 0.968 (inactive)
CO[C@H]1COC(=O)[C@@H](C)COC(=O)[C@H](C)NC(=O)CC=C[C@H]1C | 0.488 (inactive)
C[C@H]1COC(=O)[C@@H]2CCCN2C(=O)[C@@H](C)COC(=O)[C@H](Cc2ccccc2)NC1=O | 0.264 (inactive)
COC(=O)CC=C[C@@H](C)[C@H](OCc1cccc(-c2ccccc2)c1)C1CCCCC1 | 0.2 (inactive)
C=CC[C@@H]1C=C[C@H](ON=C(C)CCC(=O)OC[C@H]2O[C@H](C#Cc3ccccc3)C=C[C@@H]2Oc2ccc(C)cc2)[C@@H](CO)O1 | 0.231 (inactive)
CON=C[C@@H](NS(=O)(=O)c1ccc(C)cc1)[C@H](C)C=CCC(=O)OC | -0.262 (inactive)
CO[C@@H]1COC(=O)CC=C[C@H](C)[C@H](OC)COC(=O)[C@H](C)NC(=O)CC=C[C@H]1C | 0.932 (inactive)
CC(CCC(=O)OC[C@H]1O[C@H](C#Cc2ccccc2)C=C[C@@H]1Oc1ccc(C)cc1)=NO[C@H](C)c1cn([C@H](CO)Cc2ccccc2)nn1 | 0.804 (inactive)
CCOC(=O)[C@H](Cc1ccccc1)NC(=O)CCC1CC(OC(=O)NCc2cccc3ccccc23)CC2(CCCC(COC(=O)NCC(c3ccccc3)c3ccccc3)O2)O1 (stereo not given in full) | 1.36 (inactive)
CC(C)=CCCC(C)=CCON=C1C[C@@H](O)[C@@H](O)[C@@H]2[C@@H]3C(=O)N(C[C@@H]4CCCO4)C(=O)[C@@H]3CC[C@H]12 | 0.691 (inactive)
COC(=O)[C@H]1O[C@@H](c2c(OC)c(OC)c(C)c(OC)c2OC)[C@H](C)[C@@H](O)[C@H]1C | -1.27 (inactive)
COc1ccc(O[C@H]2C=C[C@@H](c3ccccc3)O[C@@H]2COC(=O)CCC(C)=NOC[C@@H](O)[C@H]2O[C@@H]3OC(C)(C)O[C@@H]3[C@H]2O)cc1 | 0.138 (inactive)
CCOC(=O)[C@H](CC(C)C)NC(=O)CCC1CC(OC(=O)NCCc2ccc(F)cc2)CC2(CCCC(COC(=O)NCC3CCCCC3)O2)O1 (stereo not given in full) | 0.21 (inactive)

Compound | z-score
CC(C)=CCCC(C)=CCON=C1C[C@@H](O)[C@@H](O)[C@@H]2[C@@H]3C(=O)N(C4CCCCC4)C(=O)[C@@H]3CC[C@@H]12 | 0.023 (inactive)
COC(=O)CC=C[C@@H](C)[C@@H](C=NOC[C@H]1O[C@H](c2ccccc2)C=C[C@@H]1Oc1ccc(OC)cc1)NS(=O)(=O)c1ccc(C)cc1 | -0.374 (inactive)
CCc1cc2c(nc1CC)CCN(CCC(C)=NO[C@H](C)c1cn([C@@H]3COC[C@H]3O)nn1)C2 | -0.574 (inactive)
CCOC(=O)NN=C1C[C@@H](O)[C@@H](O)[C@@H]2[C@@H]3C(=O)N(Cc4ccc5c(c4)OCO5)C(=O)[C@@H]3CC[C@H]12 | -0.027 (inactive)
CO[C@H]1COC(=O)CC=C[C@H](C)[C@@H](OC)COC(=O)[C@@H](C)NC(=O)CC=C[C@@H]1C | 0.66 (inactive)
CO[C@@H]1COC(=O)CC=C[C@@H](C)[C@@H]2C=C[C@H](O)[C@@H](COC(=O)CC=C[C@H]1C)O2 | 0.0324 (inactive)
CCOC(=O)[C@H](CC(C)C)NC(=O)CCC1CC(OC(=O)NCCc2ccc(F)cc2)CC2(CCCC(COC(=O)NCCc3ccccc3OC)O2)O1 (stereo not given in full) | -0.311 (inactive)
CCCNC(=O)OC[C@H]1O[C@H](CCON=C(C)CCN2CCCc3nc(C)c(C)cc32)C=C[C@@H]1Oc1ccc(OC)cc1 | 1.21 (inactive)
CCC(=O)[C@@]1(O)C(=O)N2C(=C3C(=O)OCC[C@@H]31)N(Cc1ccccc1)C(C)=C(C(=O)OC)[C@H]2c1ccccc1 | -0.342 (inactive)
CC(C)(C)N1C(=O)[C@H]2[C@H]3[C@H](O)C=CC(=O)[C@@H]3CC[C@H]2C1=O | 0.0796 (inactive)
CC(CCN1CCCc2nc(C)c(C)cc21)=NO[C@@H](C)c1cc(-c2c(C)cc(C)cc2C)no1 | -0.102 (inactive)
C[C@H](ON=C1[C@H]2CCn3c(=O)n(-c4ccccc4)c(=O)n3[C@H]2[C@H](O)[C@@H]2O[C@H]12)c1cn([C@H](CO)Cc2ccccc2)nn1 | -0.16 (inactive)
CCN1C(=O)[C@H]2[C@H]3[C@H](O)[C@H](O)CC(=O)[C@H]3CC[C@H]2C1=O | 0.26 (inactive)
C#CCCCON=C1C[C@@H](O)[C@@H](O)[C@@H]2[C@@H]3C(=O)N(c4ccc(F)cc4F)C(=O)[C@@H]3CC[C@H]12 | 0.705 (inactive)
O=C(NN=C1C[C@@H](O)[C@@H](O)[C@@H]2[C@@H]3C(=O)N(C4CCCCC4)C(=O)[C@@H]3CC[C@@H]12)OCc1ccccc1 | -0.24 (inactive)
CC(CCN1CCCCc2nc(C)c(C)cc21)=NOC[C@@H](O)COCc1ccco1 | -0.701 (inactive)
C=CC1=C[C@H](O)[C@@H]2O[C@@H]2C12OCCCO2 | 0.0527 (inactive)
CON=C1[C@H]2CCn3c(=O)n(-c4ccccc4)c(=O)n3[C@H]2[C@H](O)[C@@H]2O[C@H]12 | -0.378 (inactive)
